Assay results: PubChem BioAssay (NCATS)
A number with no mark means an inactive call. Results filed as inconclusive are left out. Entries that show only a call come without a potency. Active and inactive are the calls of the source. Calls come from the whole dose curve; as a rule, active = well fitted curve in the direction sought with a large enough effect; inconclusive = small, poorly fitted or top-dose-only effect, or another doubt; inactive = no such curve, though single readings can be large; an effect the other way counts as inactive or inconclusive. Where a SMILES comes first, the peptide text is derived from it. [ ]: non-standard residue; d: D form. ξ: configuration not given here. ξPhe(βξ-Me) = CC(c1ccccc1)C(N)C(=O)O; GABA = NCCCC(=O)O

Legend:
[1] = biological target: Phospholipid hydroperoxide glutathione peroxidase GPX4 (Homo sapiens) (UniProt P36969); assay: Primary qHTS Assay for Inhibitors of Recombinant Selenoprotein Glutathione Peroxidase 4 (GPX4) (AID 1845192); note: nearly all actives have a fitted effect of over 65% in size
In short: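 GR-coupled readout: 100 nM GR, 1 mM GSH, 0.5 mM NADPH; NADPH fluorescence (ex 340/em 450 nm) read at t=0 and after 15 min RT. GPX4 200 nM, preincubated 30 min with compound; substrate 0.5 mM CHP.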

[2] = biological target: Luciferin 4-monooxygenase (Photinus pyralis) (UniProt P08659); assay: Primary firefly luciferase (FLuc) qHTS assay for identification of artifact compounds. (AID 1845220); note: nearly all actives have a fitted effect of over 60% in size; note: potency is the fitted concentration of half-maximal effect
In short: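 Reaction readout was CCD-imaged luminescence, taken 5 min after adding 10 nM purified firefly enzyme to compound-treated wells holding 10 uM luciferin and ATP in pH 7.6 buffer.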

[3] = Primary fluorescence-based thiol-reactive (MSTI) qHTS assay for identification of artifact compounds. (AID 1845221); note: nearly all actives have a fitted effect of over 65% in size; note: potency is the fitted concentration of half-maximal effect
In short: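 MSTI probe at 4 uM final in 2% DMSO/PBS pH 7.4; compounds, 1 h at room temperature in dark. Fluorescence Ex/Em 525/598 nm, normalised to Acetyl-MSTI and MSTI, fitted to 4-parameter Hill.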

[4] = test system: Nanoluciferase (engineered Oplophorus gracilirostris luciferase); assay: Primary Nanoluciferase (NLuc) qHTS assay for identification of artifact compounds. (AID 1845222); note: potency is the fitted concentration of half-maximal effect;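 for activity, negative = inhibition: NLuc secreted into diluted conditioned medium of S16 cells; series mostly up to about 54 µM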
In short: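 Concentration-response data were obtained by luminescence after 5 min with Nano-Glo substrate at 1:100. The enzyme was diluted S16 NLuc-expressing cell medium, preincubated with compound for 15 min at RT. Curves were fitted with a 4-parameter Hill model.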

[5] = Primary redox qHTS assay for identification of artifact compounds. (AID 1845223); note: potency is the fitted concentration of half-maximal effect
In short: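 Amplex Red (25 uM) and HRP (250 mU/mL) in HBSS, with compounds for 15 min, then 250 uM DTT for 30 min, room temperature, dark. Fluorescence 525/598 nm read; normalized to DMSO and 10 uM DA3003; Hill fit.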

Chain of Phospholipid hydroperoxide glutathione peroxidase GPX4 (Homo sapiens) (P36969 whole entry, looked up): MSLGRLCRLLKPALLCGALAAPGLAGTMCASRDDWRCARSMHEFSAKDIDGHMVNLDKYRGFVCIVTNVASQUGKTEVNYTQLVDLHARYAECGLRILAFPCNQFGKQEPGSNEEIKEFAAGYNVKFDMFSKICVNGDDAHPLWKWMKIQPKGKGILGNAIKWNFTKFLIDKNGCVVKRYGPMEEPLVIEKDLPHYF

COc1cc(C(=O)OC[C@H]2O[C@H](O[C@@]3(CO)O[C@@H](CO)[C@H](O)[C@H]3O)[C@H](O)[C@@H](O)[C@@H]2O)ccc1O
Potency [1]: inactive | Potency [2]: inactive | Potency [3]: inactive | Potency [4]: inactive | Potency [5]: inactive

CC1CCC2(C)C(CC(O)C(O)C23CO3)C1(C)CCC1=CC(O)OC1=O (configuration not stated)
Potency [1]: inactive | Potency [2]: inactive | Potency [3]: inactive | Potency [5]: inactive

CC1(C)CCC(C)(C)c2cc([C@@H](O)C(=O)Nc3ccc(C(=O)O)cc3F)ccc21
Potency [1]: inactive | Potency [2]: inactive | Potency [3]: inactive | Potency [5]: inactive

c1ccc(C(OC2CCN(CCCc3nn[nH]n3)CC2)c2ccccc2)cc1
Potency [1]: inactive | Potency [2]: inactive | Potency [3]: inactive | Potency [5]: inactive

Cc1nn(C)c2c1C(c1ccc(C(F)(F)F)cc1)C(C#N)=C(N)O2 (configuration not stated)
Potency [1]: inactive | Potency [2]: inactive | Potency [3]: 6.7 µM (active) | Potency [5]: 4.23 µM (active)

C[C@@H]1C(=O)O[C@H]2CC34[C@H]5C[C@@H](C(C)(C)C)C36[C@@H](OC(=O)[C@@H]6O)OC4(C(=O)O5)[C@]21O (some centres not stated)
Potency [1]: inactive | Potency [2]: inactive | Potency [4]: inactive | Potency [5]: inactive

CN1C(=O)c2ccccc2NC(=O)[C@]12O[C@@H]2c1cccc(O)c1
Potency [1]: inactive | Potency [2]: inactive | Potency [4]: inactive

CC(C)=CCc1ccc(Oc2c(O)cc(C)cc2CO)c(C(=O)O)c1O
Potency [1]: inactive | Potency [2]: inactive | Potency [4]: inactive

O=C(O)CCc1cc2ccoc2cc1O[C@@H]1O[C@H](CO[C@@H]2OC[C@](O)(CO)[C@H]2O)[C@@H](O)[C@H](O)[C@H]1O
Potency [1]: inactive | Potency [2]: inactive | Potency [4]: inactive | Potency [5]: inactive

C=CCc1ccc(O[C@@H]2O[C@H](CO[C@@H]3O[C@@H](C)[C@H](O)[C@@H](O)[C@H]3O)[C@@H](O)[C@H](O)[C@H]2O)cc1
Potency [1]: inactive | Potency [2]: inactive | Potency [4]: inactive | Potency [5]: inactive

C[C@H](NCc1ccc(OCc2ccccc2F)cc1)C(N)=O
Potency [1]: inactive | Potency [2]: inactive | Potency [4]: inactive

Cc1cc(O)c(C(C)C)cc1O[C@@H]1O[C@H](CO)[C@@H](O)[C@H](O)[C@H]1O
Potency [1]: inactive | Potency [2]: inactive | Potency [4]: inactive | Potency [5]: inactive

COC1=CC(=O)C[C@@H](C)[C@]12Oc1cc(OC)cc(OC)c1C2=O
Potency [1]: inactive | Potency [2]: inactive | Potency [4]: inactive | Potency [5]: inactive

CCOc1c2c(c(OCC)c3ccccc13)C(=O)N(c1ccc(CC(=O)NS(=O)(=O)c3ccccc3)cc1)C2
Potency [1]: inactive | Potency [2]: inactive | Potency [4]: 12 µM (active) | Potency [5]: inactive

CC(C)CC1NC(=O)C(C(C)c2ccccc2)NC(=O)C(C(C)C)NC(=O)C(C)NC(=O)CCCNC(=O)C(Cc2c[nH]c3ccccc23)NC(=O)C(C)NC1=O (stereo not drawn) (cyclo([GABA]AV[ξPhe(βξ-Me)]LAW); configuration not given here)
Potency [1]: inactive | Potency [2]: inactive | Potency [4]: inactive

CC(/C=C/[C@]1(O)[C@@]2(C)CO[C@@]1(C)C[C@@H](O)C2)=C\C(=O)O[C@@H]1O[C@H](CO)[C@@H](O)[C@H](O)[C@H]1O
Potency [1]: inactive | Potency [2]: inactive | Potency [4]: inactive | Potency [5]: inactive

CO[C@@H]1CC[C@H](OC[C@]2(COC(=O)c3ccc(C)[nH]3)[C@H](OC(C)=O)CC[C@@]3(C)[C@@H]4CC=C(C)[C@@H](C5=C(O)C(=O)OC5O)[C@]4(C)CC[C@@H]32)O[C@H]1C (some centres not stated)
Potency [1]: inactive | Potency [2]: inactive | Potency [4]: inactive

CC12CCC3C(C)(C)C(O)CCC3(C)C1Cc1c(oc(C(=O)O)cc1=O)O2 (configuration not stated)
Potency [1]: inactive | Potency [2]: inactive | Potency [4]: inactive

CC1CCC23COC(=O)C2=CC(O)CC3C1(C)CCC1=CC(=O)OC1O (configuration not stated)
Potency [1]: inactive | Potency [2]: inactive | Potency [4]: inactive

COC1CC(OC2CCC3(C)C(=CCC4C3CCC3(C)C(C(C)O)CCC43O)C2)OC(C)C1OC1OC(C)C(OC2OC(COC3OC(COC4OC(CO)C(O)C(O)C4O)C(O)C(O)C3O)C(O)C(O)C2O)C(OC)C1O (configuration not stated)
Potency [1]: inactive | outcome [2]: inactive [at 11.6 µM] | activity, negative = inhibition [4]: 4.38% [at 11.6 µM]

CCOc1ccc(C(Nc2ccccn2)c2ccc3ccc(C)nc3c2O)cc1C (configuration not stated)
Potency [1]: inactive | Potency [2]: inactive | Potency [4]: inactive

C[C@H]1[C@H](C)CC[C@]2(C(=O)O[C@@H]3O[C@H](CO)[C@@H](O)[C@H](O)[C@H]3O)CC[C@]3(C(=O)O)C(=CCC4[C@@]5(C)CC[C@H](O[C@@H]6O[C@H](CO)[C@@H](O)[C@H](O)[C@H]6O)C(C)(C)C5CC[C@]43C)[C@H]12 (some centres not stated)
Potency [1]: inactive | outcome [2]: inactive [at 11.6 µM] | activity, negative = inhibition [4]: -1.27% [at 11.6 µM] | redox activity (% of DA3003) [5]: 2.24% [at 11.5 µM]

CCCCNC(=O)[C@@H]1Cc2ccccc2N1C(=O)[C@@H](N)CC
Potency [1]: inactive | Potency [2]: inactive | Potency [4]: inactive

CC(O)(CC(=O)O)CC(=O)O[C@@H]1[C@@H](O)[C@H](OCCc2ccccc2)O[C@H](CO)[C@H]1O (some centres not stated)
Potency [1]: inactive | Potency [2]: inactive | Potency [4]: inactive | Potency [5]: inactive

C=C1CCC2C(C)(COC3OC(COC(=O)CC(=O)O)C(O)C(O)C3O)CCCC2(C)C1CCC1=CCOC1=O (configuration not stated)
Potency [1]: inactive | Potency [2]: inactive | Potency [4]: inactive

CCC[C@@H]1C[C@@H](C(=O)N[C@H](C(C)Cl)[C@H]2O[C@H](SC)[C@H](O)[C@@H](O)[C@H]2O)N(C)C1 (some centres not stated)
Potency [1]: inactive | Potency [2]: inactive | Potency [4]: inactive

C/C=C(\C)C(=O)O[C@H]1[C@@H](O[C@]2(COC(=O)CC(C)C)O[C@H](COC(=O)C(C)C)[C@@H](OC(C)=O)[C@@H]2O)O[C@H](COC(C)=O)[C@@H](O)[C@@H]1O
Potency [1]: inactive | Potency [2]: 4.46 µM (active) | Potency [4]: inactive

COc1ccc(/C=C/C(=O)O[C@@H]2[C@@H](OC(C)=O)[C@@H](OC(C)=O)[C@H](O[C@H]3[C@@H]4C=CO[C@@H](O[C@@H]5O[C@H](CO)[C@@H](O)[C@H](O)[C@H]5O)[C@@H]4[C@@]4(CO)O[C@@H]34)O[C@H]2C)cc1O
Potency [1]: inactive | Potency [2]: inactive | Potency [4]: inactive

CO[C@@H](Cc1ccc(OCCc2nc(-c3ccccc3)oc2C)c2ccsc12)C(=O)O
Potency [1]: inactive | Potency [2]: inactive | Potency [4]: inactive

NCCOCCOCCNC(=O)Cc1ccc(Nc2nc(NCc3ccc(F)cc3)nc(NCC3CCCCC3)n2)cc1
Potency [1]: inactive | Potency [2]: inactive | Potency [4]: inactive

CC1=C2C=C(CO)C(CO)CCC2(C)CCC1=O (configuration not stated)
Potency [1]: inactive | Potency [2]: inactive | Potency [4]: inactive

C=C1CCC2[C@@](C)(C=O)CCC[C@]2(C)[C@H]1CC/C(C)=C/CO (some centres not stated)
Potency [1]: inactive | Potency [2]: inactive | Potency [4]: inactive

CC1C(=O)CC2C3C(O)CC(C(=O)O)C12CC3(C)C (configuration not stated)
Potency [1]: inactive | Potency [2]: inactive | Potency [4]: inactive | Potency [5]: inactive

O=c1c2cccnc2n(-c2cccc([N+](=O)[O-])c2)c(=O)n1Cc1ccncc1
Potency [1]: inactive | Potency [2]: inactive | Potency [4]: inactive

COc1cc(N2CCC(N(C)C)CC2)ccc1Nc1ncc(Cl)c(Nc2ccccc2P(C)(C)=O)n1
Potency [1]: inactive | Potency [2]: inactive | Potency [4]: inactive

CC1(CCC(=O)O)C(=O)C=CC23CC4CC(OC4(C)C2O)C13 (configuration not stated)
Potency [1]: inactive | Potency [2]: inactive | Potency [4]: inactive | Potency [5]: inactive

COC(=O)C12C(=O)C(C)=C(O)C1(C)C(C)=CC1C34CCC(OC3=O)C(C)(C)C4CCC12C (configuration not stated)
Potency [1]: inactive | Potency [2]: inactive | Potency [4]: inactive | Potency [5]: inactive

CC1(C)CC2C(C1)C1(C)CCC13OC3(CO)C2O (configuration not stated)
Potency [1]: inactive | Potency [2]: inactive | Potency [4]: inactive | Potency [5]: inactive

C=C(C)C(C)C1OC23CC4(CO2)C(CCC2C5(C)CCC(OC6OCC(O)C(OC7OC(CO)C(O)C(OC8OCC(O)C(O)C8O)C7O)C6OC6OC(CO)C(O)C6O)C(C)(C)C5CCC24C)C3C(C)(O)C1OC(C)=O (configuration not stated)
Potency [1]: inactive | outcome [2]: inactive [at 11.6 µM] | activity, negative = inhibition [4]: 3.65% [at 11.6 µM]

CCc1c(CC(N)=O)c2cc(OCCCP(=O)(O)O)ccc2n1Cc1ccccc1
Potency [1]: inactive | Potency [2]: inactive | Potency [4]: inactive

C=CC1(C)CC(OC(=O)C(=C)C(O)COC(C)=O)C(C(=C)C(=O)OC)C(O)C1C(=C)CO (configuration not stated)
Potency [1]: inactive | Potency [2]: inactive | Potency [4]: inactive | Potency [5]: inactive

COc1ccccc1[C@@H]1C2=C(CC(C)(C)CC2=O)Nc2n[nH]c(C(F)(F)F)c21
Potency [1]: inactive | Potency [2]: inactive | Potency [4]: inactive | Potency [5]: inactive

CC1=CC(=O)C2C(C)(C)CC(O)CC2(C)C1CO (configuration not stated)
Potency [1]: inactive | Potency [2]: inactive | Potency [4]: inactive

COc1cc(-c2cccc(O)c2)cc2c1OCO2
Potency [1]: inactive | Potency [2]: inactive | Potency [4]: inactive

CC1[C@@H](O)[C@@H](O)C2[C@]3(C)C(C[C@H]4OC(=O)[C@H](O)[C@]1(O)[C@@]24C)C(C)(O)C[C@H](O)[C@H]3O (some centres not stated)
Potency [1]: inactive | Potency [2]: inactive | Potency [4]: inactive | Potency [5]: inactive
